# Data published in ChEMBL document CHEMBL3988442, “University of Dundee, Small-Polar-MMV Screening Library” (2021).
# The whole screen tested about 48,000 compounds, of which about 13,000 (27%) showed an effect of 50% or more. The list shows a part of the results.
# System: Wolbachia pipientis
# Experiment: Anti-Wolbachia Cell-Based Screen
# Assay type: functional
# Set-up: scale not given: in the data most compounds retested in dose-response had high values
# Details: 5 µM
row,Structure (SMILES),Percent Effect [%]
1,O=C(NCCc1cccs1)[C@]12COC[C@H]1CN(c1ncccn1)C2.O=C(O)C(F)(F)F,-26.22
2,CC(=O)N1CCC2(CC1)COCCN2CCN(C)C.O=C(O)C(F)(F)F.O=C(O)C(F)(F)F,6.129
3,CCc1ncc(CN(C)C2CCN(c3sccc3C#N)C2=O)s1 (centres undefined),0.715
4,O=C1NCCCCC1NCc1csc(-c2ccsc2)n1 (centres undefined),-2.584
5,O=C(CCCc1cn[nH]c1)N1C[C@H](CO)C[C@H](CN2CCCC2)C1,5.812
6,CN(CCNC(=O)N1CCN(Cc2ccon2)CC1)C1CCCC1,-5.523
7,CC(NC(=O)NCc1ccoc1)c1ccc2c(c1)CC(=O)N2 (centres undefined),110.9
8,NC(=O)CN1CC2(CCC1=O)CCN(Cc1ccccc1F)CC2,-12.52
9,CCc1csc(C2CCCN(C(=O)c3ccc(=O)n(CC)n3)C2)n1 (centres undefined),101.1
10,CC(=O)N[C@@H]1CN(C(=O)c2cnccn2)C[C@H]1c1ccc(C)cc1,4.61
11,COCC(Nc1ncnc2sc(C(=O)O)c(C)c12)c1ccnn1C (centres undefined),6.074
12,O=C(Nc1cccc(C(F)(F)F)c1)C1CC(=O)N(Cc2ccccn2)C1 (centres undefined),6.876
13,COc1ncccc1NC(=O)NCC(O)c1ccc(F)cc1F (centres undefined),0.8108
14,CS(=O)(=O)NCCC(=O)N1CCN(S(=O)(=O)c2ccc(Br)cc2)CC1,3.27
15,COc1ccc(-n2ccc(CNCc3ccc(OC)c(O)c3)n2)cc1,-11.8
16,Cc1cc(C)c(CNC(=O)NCC2CCCN2C)c(=O)[nH]1 (centres undefined),-15.32
17,COC(=O)NCCCC(=O)NCC1(c2cccc(Cl)c2)CC1,-5.013
18,CC/N=c1\nc(NCC)nc2n1C(O)(Nc1cc(C)ccc1C)CS2 (centres undefined),165.1
19,CC(=O)N[C@@H]1CN(C2CCN(c3cccc(C)c3C)CC2)C[C@H]1C(C)C,-7.453
20,C[C@H](NC(=O)C1(N(C)Cc2ccccc2)Cc2ccccc2C1)C(N)=O,-2.365
21,CC(C)[C@@H]1CN(S(=O)(=O)c2cccc(C(=O)O)c2)C[C@H]1N(C)C,0.7097
22,Cc1noc2ncc(C(=O)N(CC3CCOC3)C3CC3)cc12 (centres undefined),-8.329
23,COc1ccccc1CCNC(=O)N(C)C(C)CS(C)(=O)=O (centres undefined),-10.73

row,Structure (SMILES),Percent Effect [%]
1,Cl.Fc1ccc(CN2CCC(c3n[nH]c4ncccc34)CC2)cc1F,3.09
2,Cc1ccnc(C2CCN(C(=O)c3cnn(C)c3)CC2)n1,85.52
3,O=C(c1cc2c(s1)CCOC2)N1CCCC1Cn1cccn1 (centres undefined),107.9
4,COc1ccc(CN2CCCC3(CC2)CNC(=O)O3)cc1OC (centres undefined),1.159
5,O=C(NCCc1ccccc1)c1cn(CCNCc2cccnc2)nn1,-1.891
6,CC(=O)N1CCC(c2nccnc2-c2ccc(F)c(F)c2)CC1,101.1
7,CC(C)N1CCn2c(nc3cc(C(N)=O)ccc32)C1,42.97
8,CN(Cc1cccs1)C(=O)CNC1CCc2ncnn2C1 (centres undefined),-0.9071
9,CCn1cnnc1C1CCN(C(=O)c2cccc(OC)c2OC)CC1,96.27
10,CCCc1noc(C(C)N2CCN(c3ccc(C#N)cn3)CC2)n1 (centres undefined),130.1
11,CC1COCCN1Cc1nc(Cc2ccccc2)no1 (centres undefined),106.6
12,CN(C)S(=O)(=O)N1CCC(Oc2ccccn2)CC1,-12.57
13,CC1(C(=O)N2CCSCC2)CNCCO1 (centres undefined),81.85
14,Cc1cc(C)cc(N2CCN(C(=O)CCN3C[C@@H]4CC[C@H]3C4)CC2=O)c1,110.5
15,CC(C)(CO)CNC(=O)c1ccnn1-c1ccc2ccccn12,-11.35
16,CCCN(CC1COc2ccccc2O1)C(=O)C1=NN(C)C(=O)CC1 (centres undefined),-3.876
17,Cc1nc(CNC(=O)NCc2ccc(OCC3CC3)nc2)cs1,-6.746
18,CCn1cc(-c2nn3c(C(F)(F)F)nnc3s2)cn1,71.37
19,CC(C)c1ccc(S(=O)(=O)Cc2nc(N)nc(N(C)C)n2)cc1,13.19
20,Fc1cccc(-c2cccc(N3CCC(NC4CCCOC4)CC3)c2)c1 (centres undefined),80.75
21,COCC1CN(Cc2ccncc2)Cc2nn(CC3CC3)cc21.O=C(O)C(F)(F)F.O=C(O)C(F)(F)F (centres undefined),-9.02
22,CNC(=O)NC(=O)CNC(CC(F)(F)F)c1ccc(F)cc1 (centres undefined),13.05
23,CC1=Nc2c(c(=O)[nH]n2C(C)C)C(c2ccc(F)c(F)c2)S1 (centres undefined),0.5897

row,Structure (SMILES),Percent Effect [%]
1,COCc1cc(CC2(NCc3ccccc3Cl)COC2)no1,-15.27
2,CC(=O)N1CCCC(C(=O)N2CCC(=Cc3cccc(F)c3)CC2)C1 (centres undefined),11.44
3,Cc1ccccc1CNc1nc(O)cc(C2CC(=O)N(C)C2)n1 (centres undefined),-5.04
4,CSc1ccc(C(=O)N2CCCC(Nc3ccc(F)cc3)C2)cc1 (centres undefined),-32.55
5,O=C(C1CCCOC1)N1CCCc2ccccc21 (centres undefined),-6.498
6,COc1cccc(-c2noc(C3CCN(Cc4ccccc4F)C3)n2)c1.Cl (centres undefined),108.2
7,CC(C)(C)c1cn2c(n1)C(CNCc1cnn3ccccc13)CCC2 (centres undefined),3.116
8,CN1CCOC(CN(C(=O)COc2ccccc2)c2nccs2)C1 (centres undefined),132.7
9,CCC1CN(C(=O)c2[nH]nc(C)c2Br)CCO1 (centres undefined),-57.1
10,O=C1C(NCc2nnc3n2CCCC3)CCCN1c1cccc(F)c1 (centres undefined),-1.768
11,Cc1ccc(CN2CCc3ncc(CNC(=O)C4CCC4)n3CC2)o1.O=C(O)C(F)(F)F,89.47
12,Cn1ccnc1CN1CCCCC1Cn1cccn1 (centres undefined),5.027
13,CN1CCN(C(=O)c2cncc(CC3CCCN(C)C3)c2)CC1 (centres undefined),-11.29
14,NC(=O)N1CCCC(C(=O)NCCc2nc(Cc3ccccc3)no2)C1 (centres undefined),5.914
15,N#Cc1c(Cl)nsc1N1CCN(CC2CC2)CC1,5.491
16,COC(C(=O)NC1CCN(S(C)(=O)=O)CC1)c1ccccc1 (centres undefined),12.34
17,COc1cc2nc3n(c(=O)c2cc1OC)CCN(C(C)=O)CC3,-0.7868
18,Cc1occc1C(=O)N1CCn2c(Cn3cncn3)cnc2C1C (centres undefined),120.5
19,C[C@@H]1C[C@@H]2CCN(C(=O)c3cnccn3)C[C@H]2O1,-10.48
20,O=C1O[C@@H]2CN(Cc3cccnc3)C[C@@H]2N1CCCN1CCOCC1,7.451
21,COCCS(=O)(=O)NCC(C)c1cccc(C)c1 (centres undefined),-6.365
22,CCCN1CCN(C(=O)CCn2nc(C(F)(F)F)c(Br)c2C)CC1,94.07
23,Cc1nc(CN2CCCC(NCc3cccc4ccccc34)C2)no1 (centres undefined),107.2
